Screening results (PubChem BioAssay)
Rows were chosen to be rich in hits. Some 11% of all compounds tested hit in one or more screens of this group.
HEK293 tox: Cytotoxic Profiling in HEK 293 Cell Line of Diverse Libraries Using Quantitative High-Throughput Screening. Potency, µM (doses to about 115 µM), without a hit: at the top dose activity change, negative = cytotoxicity, usual class: inhibitors. 6.6% of 94,000 active. HEK 293 viability, ATP luminescence (CellTiter-Glo), 48-72 h; further: nearly all actives have a fitted effect of over 60% in size
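Luminescence from cellular ATP, measured with CellTiter-Glo, indicates HEK 293 viability. Cells plated at 250 cells/well are treated with compound for 48 or 72 hr at 37 degree Celsius before reagent addition.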
NPR1 antag: Natriuretic polypeptide receptor (hNpr1) antagonism - Primary qHTS. Atrial natriuretic peptide receptor 1 (Homo sapiens), P16066. HEK293 hNpr1 GloSensor cGMP, ANP-stimulated luminescence. Potency, µM (highest dose often 46.3 µM), for inactives: at the highest dose activity change, negative = inhibition, most hits filed as inhibitors. 1.6% of 76,000 active. AID 1347048, 2019; calls by dose curve; further: nearly all actives have a fitted effect of over 60% in size
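Compound pre-incubated 30 min at room temperature on GloSensor-loaded HEK293 cells stably carrying hNpr1 and the pGS-40F cGMP biosensor. Stimulation uses hNppA at 0.1 nM final; luminescence is taken at baseline and 20 min post-agonist.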
3T3 cytotox: Cytotoxic Profiling in NIH 3T3 Cell Line of Diverse Libraries Using Quantitative High-Throughput Screening; NIH 3T3 viability, CellTiter-Glo ATP luminescence, 48-72 h; 4.3% of 94,000 active; Potency, µM (top dose mostly 96.7 µM), for the others: at the highest dose activity change, negative = cytotoxicity, most hits filed as inhibitors; further: nearly all actives have a fitted effect of over 55% in size
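Cytotoxicity is measured as loss of cellular ATP: NIH 3T3 cells (400/well) are exposed to compound for 48 or 72 hr at 37 °C, then CellTiter-Glo luminescence is imaged after 10 min at room temperature.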
Luciferase inh: Firefly luciferase inhibition profiling of diverse chemical library using quantitative high-throughput screening; Luciferin 4-monooxygenase (Photinus pyralis), P08659; purified P. pyralis luciferase, luminescence, biochemical; Potency, µM (titrated, usually from 115 µM), usual class: inhibitors; 2.5% of 76,000 active; further: nearly all actives have a fitted effect of over 65% in size
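Purified P. pyralis luciferase (10nM final) in 50mM Tris acetate pH 7.5, 10mM Mg acetate, 0.01% Tween-20, 0.05% BSA with 10uM D-luciferin and 10uM ATP. Compounds titrated qHTS. Luminescence imaged on CCD.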
* marks the source's active call; other numbers are inactive results; i = inactive; ? = inconclusive; . = no result shown; ! = not active in a repeat; [ ] = another dose, or the depositor's remark. Unless noted, the call rests on the fitted dose curve; in most records, active means well fitted curve in the direction sought with a large enough effect; inconclusive means small, poorly fitted or top-dose-only effect, or another doubt; inactive means no such curve, though single readings can be large; an effect the other way counts as inactive or inconclusive. On the % scale 0 is the no-effect control and ±100 the full control effect; potency means the concentration at half of the fitted maximal effect.

SMILES | HEK293 tox | NPR1 antag | 3T3 cytotox | Luciferase inh
O=C(NCCc1ccc(Cl)cc1)c1nc(-c2ccc(Cl)nc2)c2cnccn12 | -21% | . | -29% | .
CCC1Oc2ccc(NC(=O)Nc3cccc(OC)c3)cc2CN(Cc2ccc3c(c2)OCO3)C1=O (stereo unspecified) | 32µM* | 1% | ? | i
O=S(=O)(N[C@H]1[C@H](O)[C@H](O)C[C@@H]1c1ccccc1)c1ccc(C(F)(F)F)cc1 | -9%[172 µM] | 0%[70.6 µM] | i | i
CC(=O)Nc1ccc(CC(=O)N2CCC(C)(c3noc(-c4cccnc4)n3)CC2)cc1 | ? | . | -8% | .
CN(C)c1cccc(C(=O)N2CCCN(c3cc(-c4ccccc4)[nH]n3)CC2)c1 | ? | -2% | -17% | ?
O=C(Nc1ncc(-c2cccc(F)c2)c2c1OCC2)c1ccc(Cl)cc1 | 100µM* | -4%[70.6 µM] | ? | i
CC(C)C(=O)N1CCN(c2nc3c(s2)CC(C(=O)NCCc2cccs2)CC3)CC1 (stereo unspecified) | 79µM* | -9% | -23% | i
Cc1nn(-c2ccccc2)c2c1C(C)N(C1CCN(C(=O)c3ccccc3)CC1)C2=O (stereo unspecified) | 35µM* | . | ? | .
COc1ccc(CN2CCCCCNC(=O)CC2c2ccccc2)cc1Cc1c(C)noc1C (stereo unspecified) | ? | -11% | 35µM* | i
CCNC(=O)N[C@H]1C[C@@H](Cc2cc(COc3ccccc3)on2)C1(C)C | 89µM* | 4%[70.6 µM] | ? | i
O=C(c1ccc(C(F)(F)F)cc1)N1CCC2(C1)C(=O)N(CCc1ccccc1)c1ccccc12 (stereo unspecified) | 32µM* | ? | 40µM*! | i
CC1=NOC2(CCN(C(=O)c3ccc(C)cc3)CC2)C1 | -3%[172 µM] | 0%[70.6 µM] | -39%[138 µM] | i
Cc1ccc(C(C)CCN2CCC(n3nccc3NC(=O)Cc3ccccc3)CC2)o1 (stereo unspecified) | -12% | 3% | 3% | i
COc1ccccc1CCC(=O)N1CCN(C(=O)c2nnn3c2COC(c2ccccc2)C3)CC1 (stereo unspecified) | -11% | -15% | -13% | i
CCC(c1cccnc1)N(C)C(=O)c1cc(COc2ccccc2)[nH]n1 (stereo unspecified) | 79µM* | -1% | -15% | i
COC(=O)[C@@H]1Cc2ncn(Cc3ccc(OC)cc3)c2CN1Cc1ccc(F)cc1 | 63µM* | ? | ? | i
CCc1nc2c(c(-c3ccc(O)cc3)n1)CCN(C(=O)Cc1cccc(Cl)c1)CC2 | -16% | . | -10% | .
O=[S+]([O-])(NC1CCN(c2ccnc3ccnn23)C1)c1cccs1 (stereo unspecified) | 71µM* | . | ? | .
O=C(NCC1CCN(c2cc(-c3ccc(Cl)cc3)[nH]n2)CC1)c1ccc[nH]1 | ? | -22% | 22µM* | i
CCc1cccc2c(C(CC(=O)N3CCCC3)c3cccc(Cl)c3)c[nH]c12 (stereo unspecified) | ? | -2% | -24% | i
O=C(NCC1CN(C(=O)Cc2ccccc2)CC12CN(c1ccccc1)C2)C1CC1 (stereo unspecified) | -6%[172 µM] | -4%[70.6 µM] | ? | i
COC(=O)C1=C(C)N=C2SC=C(CC(=O)NCc3ccc(F)cc3)N2C1c1cccc(OC)c1 (stereo unspecified) | 40µM* | -8% | ? | i
O=C(NCc1ccccn1)C1CCCN(c2ccnc3ccnn23)C1 (stereo unspecified) | -21% | . | ? | .
COc1cc(CNC(=O)c2cc(-c3cccc(N(C)C)c3)cc3ncn(C)c23)ccn1 | 71µM* | 4%[70.6 µM] | ? | ?
CSc1ccc(-c2cccc(CN3CCC(NC(=O)c4cccc(Cl)c4)CC3)c2)cc1 | -15% | . | -15% | .
SMILES | HEK293 tox | NPR1 antag | 3T3 cytotox | Luciferase inh
O=C(NCCCc1ccccc1)C1CCN(c2ccnc3ccnn23)CC1 | 40µM* | . | ? | .
CN(C)Cc1ccc(-c2cc3c(ccn3Cc3ccncc3)c(N3CCOCC3)n2)cc1 | 100µM* | -1%[70.6 µM] | ? | i
COc1ccccc1CN1CC[C@H](c2nnc(Cc3c[nH]c4ccccc34)o2)C1 | 89µM* | -1%[70.6 µM] | ? | i
COc1cccc(CC(=O)N2CCCn3nc(C)c(-c4ccccc4C(C)C)c32)c1 | ? | ? | ? | i
COc1ccc(-c2ccc3nnc(CNC(=O)c4ccccc4F)n3n2)cc1 | -23% | 20% | -21% | i
COC(=O)[C@@H]1Cc2c([nH]c3ccccc23)[C@H]2C[C@@H](NCCCn3ccnc3)C[C@@H](c3ccccc3)N21 | ? | -2% | 20µM* | i
COc1ccc(-c2ccc(NC(=O)c3ccccc3C)cc2)nn1 | 40µM* | . | ? | .
COc1cccc(CC(=O)N2CCC(Cc3nc(-c4ccncc4)n[nH]3)C2)c1 (stereo unspecified) | 13µM* | -15% | ? | i
CCOC(=O)C1CCN(C(=O)C2CCCN(c3cnn(C)c(=O)c3)C2)CC1 (stereo unspecified) | -14% | -6% | -20% | i
COc1ccc(-c2[nH]nc3ncc(C(=O)NCC(C)C)nc23)c(C)c1 | ? | -9%[70.6 µM] | ? | i
O=C(c1ccc2c(c1)OCO2)N1CCCC(n2cc(-c3nc(-c4ccccc4)no3)nn2)C1 (stereo unspecified) | ? | 11µM* | ? | ?
CCC1(O)CCC12CCN(C(=O)c1ccc(OC)c(F)c1)CC2 (stereo unspecified) | -28% | . | ? | .
CC(=O)Nc1ccc(S(=O)(=O)N[C@H]2C[C@@H](c3nc(C)no3)N(C)C2)cc1 | -3%[172 µM] | -1%[70.6 µM] | 4%[174 µM] | i
O=C(NCCN1CCOCC1)[C@H]1C[C@@H](O)[C@H](O)[C@@H]2N=C(Nc3ccc(-n4cccn4)cc3)S[C@@H]21 | -18% | 0% | -16% | 35µM*
COC(=O)[C@@H]1Cc2nc[nH]c2CN1Cc1ccc(OC)c2ccccc12 | ? | -4%[70.6 µM] | ? | i
O=C(CC1CCCC1)N1CCCCCC1c1nnc(-c2ccccc2)o1 (stereo unspecified) | ? | 2% | ? | i
C[C@]1(CO)[C@H]2Cc3sc(NC(=O)c4ccc(F)cc4)nc3[C@@H](CC(=O)NC3CCCC3)[C@]2(C)CC[C@H]1O | ? | -1% | 45µM* | i
CS(=O)(=O)N1CCC(OC2CCN(C(=O)C3(c4ccccc4)CC3)CC2)CC1 | 2% | -3% | -28% | i
C#CCNC(=O)c1nc(-c2cccnc2)c2ccccn12 | -23%[172 µM] | 0%[70.6 µM] | 89µM* | i
Cc1c(Cl)cccc1NC(=O)Nc1cccc(-c2nnc3n2CCCC3)c1 | -18% | 0% | -1% | i
CCOc1cc(=O)n2c(c1C(=O)Nc1ccc3c(c1)OCO3)CCCC2 | ? | -1% | ? | 40µM*
CN1c2ncccc2CN(Cc2ccccc2O)CC[C@H]1CO | 1%[172 µM] | 0%[70.6 µM] | -10%[138 µM] | i
COc1ccc(C(=O)N2CCC3(CC2)C(=NC2CCCCC2)NC(=O)N3c2cc(F)cc(F)c2)cc1 | i | . | 32µM* | .
CCOC(=O)C1(Cc2ccc(F)cc2F)CCCN(S(=O)(=O)c2ccsc2)C1 (stereo unspecified) | ? | -17% | ? | i
CC(C)c1nc2c(c(-c3ccc(O)cc3)n1)CCN(Cc1cccc3ccccc13)CC2 | 25µM* | ? | ? | i
